Screening data deposited in PubChem by several laboratories.
CYP2C9 act: increases human cytochrome P450 2C9 activity; AID 1024; activation factor at 5 µM; 96,000 compounds, 1.4% hits; P11712; recombinant CYP2C9, luciferin-H conversion, luminescence; stronger effect = higher value; factor 1 = untreated enzyme, 0 = blocked;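 active = activation factor of 2 or more for CYP2C9 at a 5 µM dose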;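 note: 0 = sulfaphenazole-blocked wells and 1 = vehicle-only wells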
Target sequence (P11712 whole entry, looked up): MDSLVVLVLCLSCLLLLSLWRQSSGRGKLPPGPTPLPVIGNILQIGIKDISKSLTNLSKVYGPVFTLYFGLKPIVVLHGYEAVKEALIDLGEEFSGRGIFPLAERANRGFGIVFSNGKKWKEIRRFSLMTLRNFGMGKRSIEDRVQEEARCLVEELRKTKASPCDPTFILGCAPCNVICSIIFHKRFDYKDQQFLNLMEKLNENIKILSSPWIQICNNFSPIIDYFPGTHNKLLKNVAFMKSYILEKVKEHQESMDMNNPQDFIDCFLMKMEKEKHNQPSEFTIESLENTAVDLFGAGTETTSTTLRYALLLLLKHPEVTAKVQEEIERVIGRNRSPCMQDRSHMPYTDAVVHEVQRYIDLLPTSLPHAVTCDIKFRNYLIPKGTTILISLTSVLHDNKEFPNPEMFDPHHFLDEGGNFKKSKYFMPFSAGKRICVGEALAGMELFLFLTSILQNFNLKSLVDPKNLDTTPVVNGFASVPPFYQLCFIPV
CYP2C19 activ: activators of human cytochrome P450 2C19; P33261; recombinant CYP2C19, luciferin-H EGE luminescence; stronger effect = higher value; 0 = fully inhibited enzyme, 1 = untreated enzyme; activation factor at 5 µM; 96,000 tested, under 10 active;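 active = activation factor of at least 2 at 5 µM in the primary screen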;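 note: 0 = wells with 2.5 mM tranylcypromine and 1 = vehicle-only wells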
CYP2C19 inhib: blocks human cytochrome P450 2C19; inhibition, % at 5 µM; CYP2C19 Supersomes, luciferin-H EGE luminescence, 30 min; 96,000 compounds, 21% hits;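 active = CYP2C19 inhibition above a set limit at 5 µM in the primary screen, cut at about 50% in these data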;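 note: plate controls were negative control wells for no effect and 2.5 mM tranylcypromine positive control for full effect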
Cav32 inh: blocks human Cav3.2 T-type calcium channel; O95180; Cav3.2-expressing cells, Fluo-4 calcium fluorescence FDSS; stronger effect = lower value; B-score at 10 µM; 100,000 compounds, 4% hits; AID 449739;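 active = single-dose well whose peak fluorescence ratio is a statistical outlier from its plate by either plate-standardised score or position-corrected B-score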
CYP2C9 inh: blocks human cytochrome P450 2C9; CYP2C9 Supersomes, luciferin-H conversion, luminescence; inhibition, % at 5 µM; 96,000 compounds, 20% hits;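 active = blocking of liver enzyme CYP2C9 beyond about 50% at 5 µM, limit read from the data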
Numbers without * were called inactive; nt = no result shown. The list is not random: actives were taken first. Their share in the collection is about 27%.

SMILES | CYP2C9 act | CYP2C19 activ | CYP2C19 inhib | Cav32 inh | CYP2C9 inh
Cc1ccc(C(C)NC(=O)c2c(C)noc2C)cc1C (stereo not given) | 0.8 | 0.4 | 61* | -3.8* | 24
COc1ccc(C(=O)Nc2cccc3c2C(=O)NC3=O)cc1S(=O)(=O)N1CCOCC1 | 0.9 | 0.9 | 10 | nt | 9
COC(=O)C1=C(C(=O)OC)C2(OC1c1ccccc1C)C(=O)c1ccccc1C2=O (stereo not given) | nt | nt | nt | 0.12 | nt
O=C(NCc1ccc2c(c1)OCO2)c1ccc(N2CCCC2=O)cc1 | 0.7 | 0.8 | 23 | 0.053 | 29
Cn1c(-c2cccc(Br)c2)cnc1NCc1cccnc1 | 0.4 | 0.2 | 77* | 0.36 | 64*
O=C(Nc1cccc([N+](=O)[O-])c1)C12CC3CC(C1)CC(n1cnc([N+](=O)[O-])n1)(C3)C2 | 0.9 | 0.9 | 14 | nt | 7
CC1CN(c2nc3ccccc3nc2C(C#N)C(=O)NCc2ccc3c(c2)OCO3)CC(C)O1 (stereo not given) | 0.6 | 0.8 | 19 | -7.9* | 40
CCN1C(=O)c2cccc3c(S(=O)(=O)Nc4ccccn4)ccc1c23 | 0.4 | 0.8 | 20 | 0.4 | 65*
O=C1CCN(S(=O)(=O)c2ccccc2)C2CCCCC12 (stereo not given) | 0.6 | 0.1 | 94* | 1.1 | 36
Cc1ccc2occ(CN3CCN(Cc4ccccc4)CC3)c(=O)c2c1 | 1.2 | 0.9 | 13 | nt | -18
CSCc1nnc(NC(=O)c2ccc(S(=O)(=O)N(CC(C)C)CC(C)C)cc2)o1 | 1.1 | 0.7 | 27 | -6* | -5
O=C(Cn1cc2c(n1)CCCCC2)NCc1ccccn1 | 1.2 | 0.6 | 39 | 0.061 | -16
Cc1cccc(Nc2nc(NC(C)C)nc(Oc3ccc(=O)n(C)n3)n2)c1 | 0.5 | 0.8 | 16 | 0.021 | 53*
CCOc1ccc(C(=O)Nc2nncs2)cc1OCC | 1.1 | 1.1 | -10 | 1.4 | -15
COc1ccc(OCCSc2nnc(-c3ccccc3)n2N)cc1 | 1 | 0.8 | 22 | 0.15 | 3
O=S(=O)(Nc1ccc2c(c1)OCCO2)c1cccc2cccnc12 | 1.7 | 0.6 | 40 | nt | -72
Cc1cc(=O)[nH]c(SCc2nc3ccccc3n2Cc2ccccc2)n1 | 0.6 | 0.8 | 24 | -2.2 | 44
CSc1nc(N)c2c3c(sc2n1)COC(C(C)C)C3 (stereo not given) | 0.9 | 0.1 | 94* | -1.2 | 12
Cc1cc(C(=O)OCC(=O)NCCC(C)C)c2ccccc2n1 | 2.4* | 0.8 | 21 | -0.029 | -137
O=C(Nc1ccccc1)ON=C1c2ccccc2-c2ccccc21 | 0.3 | 0.8 | 23 | -1.9 | 72*
O=C(c1ccc(CNS(=O)(=O)c2ccccc2)cc1)N1CCN(Cc2ccccc2)CC1 | 0.5 | 0.6 | 41 | 0.046 | 46
Oc1c(C=NCc2ccc(F)cc2)[nH]c2ccc(Br)c(Cl)c12 | 0.7 | 0.5 | 46 | -3.5 | 35
Clc1ccc2c(c1)C(c1cccs1)=NNC(c1cccnc1)=N2 | 0.3 | 0.7 | 29 | nt | 68*
Cc1nc(-c2c(C(F)(F)F)noc2-c2ccc(O)cc2O)cs1 | 0.9 | 0.3 | 69* | -1 | 6
COc1cc2c(cc1OC)C(C(=O)NC1CC1)C1c3ccccc3CCN1C2=O (stereo not given) | nt | nt | nt | -0.14 | nt
SMILES | CYP2C9 act | CYP2C19 activ | CYP2C19 inhib | Cav32 inh | CYP2C9 inh
O=C(Cn1nnc(-c2ccccc2)n1)NCc1ccco1 | 1.1 | 0.4 | 61* | -0.83 | -12
Nc1c(C(=O)OCC2CCCO2)c2nc3ccccc3nc2n1-c1ccc2c(c1)OCCO2 (stereo not given) | 0.4 | 0.5 | 54* | -0.089 | 59*
CCCSc1nnc(Cn2c(=O)sc3ccccc32)n1C | nt | nt | nt | -0.15 | nt
CN(C)CCCNC(=O)CC(c1ccccc1)c1ccccc1O (stereo not given) | 1.2 | 1.2 | -18 | nt | -17
CC1(OC(=O)C2CCCC2)C(=O)C=C2C=C(c3ccsc3)N(C(CO)CO)C=C2C1=O (stereo not given) | nt | nt | nt | 0.61 | nt
CC(C)OC(=O)CSc1nnc(-c2ccccc2)n1N | 0.9 | 0.4 | 60* | 0.21 | 14
CCOC(=O)NC(=O)CSc1nc2ccc(OCC)cc2[nH]1 | 0.9 | 0.9 | 15 | 0.33 | 9
N#CCSc1nnc(-c2ccccc2O)n1CCc1ccccc1 | 1.1 | 0.6 | 41 | -0.17 | -10
